Measured values reported in the supplement of paper PMC11417369.
Whole data set: some 25,000 sequences, median “ln(normalized median fluorescence intensity)” near 9.7, cut for the highest 2% near 11. Only a selection was taken, and the highest values are over-represented in it overall.

test system: PfAP2-HC AP2 domain (GST-tagged); assay: gcPBM binding intensity (ln(normalized median fluorescence intensity)); higher = stronger DNA binding
Procedure, shortened: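 An Agilent 4 × 180k array of primer-extended double-stranded 36-bp intergenic genomic probes, with negative controls, was incubated for 1 h with GST-tagged P. falciparum DNA-binding domains expressed in E. coli. Alexa488 anti-GST antibody detected bound protein, scanned at 488 nm. Binding intensity is the highest Masliner-normalised natural-log median intensity across replicate spots of either probe orientation.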

Sequence	gcPBM binding intensity (ln)
GTTTACATTTTAAGAAGTACAAAATTTATGGTTAAA [XGTACX_site450]	9.42
TTTTTAAAAATATACACACACAGATATTATAGATAT [CACACA_site6511]	10.1
TGGAAAAATAGGCACACACACATATATACATATATA [CACACA_site1297]	10.5
TCTTGATCTTATATATATCTACAATATTTTATACAT [TGCATGCA_negctrl_site569]	10.2
CTAATCGTGCACAACTGTACATTTGTCAAGGGCAAT [XGTACX_site8662]	9.62
TTTTACTTAAGACACACACACACAAAAAAAAAAAAA [CACACA_site6573]	10.8
GTATGAAATTATAATAGTACATATAAATAAAAAAAA [XGTACX_site8955]	9.85
CCCCTCGAAATAATTTGTACGAATATATTGTCTGTA [XGTACX_site8308]	9.68
ATAAACAGATCATATACATGCATATATGTAGAATAA [TGCATGCA_site157]	9.82
AACTTGTATTTATACACACACACACTAGCTTTTTTT [CACACA_site5132]	10.4
TAAATTAAAAAACACACACACAAAAAAAAAAAAAAA [CACACA_site2263]	11.2
AAATTATATACCACAGTGCAAAAGGCAGGTATACGT	9.91
TAAAAAATAAAATAATGTACATATGAATTATATATT [XGTACX_site8398]	9.68
GGCATACACAGACACACACACACACCCACATATATA [CACACA_site591]	11.2
ATGTACCTATTTCATACACACACACCCACAAACAAA [CACACA_site8232]	10.4
CACCCATACACATACAAACACACATTCTATATATAT [CACACA_site1600]	10.1
CACCCACCCAGACACACACACACAAAAAAAAAAAGA [CACACA_site499]	11.2
ACCTAAAATAACTACACACACATAAAAAAAAAAAAA [CACACA_site2529]	10.2
TTTTAAAGAAAATATTTTATCATTATTTTTTGTACT [CACACA_negctrl_site1648]	9.57

Sequence	gcPBM binding intensity (ln)
AACATATACACGAACACACACACATATAAATAAATA [CACACA_site6380]	10.4
ATATTATATAAATACACACACACATGCATGCACATA [CACACA_site4236]	11.2
AAACTTGACGGACACACACACACATATATAAAAAAA [CACACA_site4577]	11.6
ATAATATTATGAACCTGTACATAATTTTTCTTTTCT [XGTACX_site3377]	9.62
TACACCCATGGACACACACACACGCATAAAAAAAAA [CACACA_site4933]	10.7
AAAAATATAAACTGCACACACAAAAAAAAAAGAGAA [CACACA_site1367]	10.3
AAAAGATAATTATGCACACACACACCCCCACCCAAC [CACACA_site2570]	10.9
TATTATTTTTCATATGCATGCAAAAATAAAAAAATA [TGCATGCA_site350]	9.31
ATCGGTAATATTAACACACACATTTATTTATATTTA [CACACA_site6638]	10.1
TCTCATAGGAAACACACACACACACCCACATATATA [CACACA_site1738]	11
CATATATACTCATACACACACACACCGACACAGACA [CACACA_site5026]	10.3
AATGATCATATATACACACACACAAAAAAAAAAAAA [CACACA_site4009]	11.2
ATTTCTTATTAAATTACACACAAAGTAAATAAATCT [CACACA_site3924]	9.54
ATTAAATCTATATATACACACATGTTTGGTATATTC [CACACA_site2657]	9.87
AAAAAAAACGGACACACACACATAAATATATATAAA [CACACA_site4260]	11.3
TTTATTAATGGACACACACACACACCCAAAATAAAA [CACACA_site4294]	10.5
ACATAATTAACAAATACACACACACCCACCCACAAA [CACACA_site8069]	10.7
TACATATATATATACACACATACATATATATACGCA [CACACA_site792]	9.85
AAAAATATAAACTGCACACACACAAAAAAAGAAAAA [CACACA_site648]	10.8

Sequence	gcPBM binding intensity (ln)
ATATAATTATAAAATAAACACACATATATATTTATA [CACACA_site8039]	9.91
ATCTTGAAGATTATTTGTACACAAAAGTTAAAATAT [XGTACX_site242]	9.47
ACATAGATCATAGGTTGTACGAAGGTATCCTTTATT [XGTACX_site694]	9.65
CATATTCCCCCCCACACACACACACCCATACATACC [CACACA_site2303]	10.6
AAAACAAATTAAAATCGTACAATTATAATGTTAATG [XGTACX_site180]	9.7
ACAAAAAAAAAAAAAATACACACACATAAAAAAAAA [TGCATGCA_negctrl_site333]	10.2
GTGTAATTTATTGTGTTGCACTTTTTTTTTTTTTTT [GTGCAC_site9644]	9.84
ACATCAAGCAGACACACACACACACCCACCCACCGA [CACACA_site371]	10.7
ATCACATAAAATATGAATATATATTTTATATATATA [CACACA_negctrl_site340]	9.53
TATATATATATTTATACACACACATATATTTATATA [CACACA_site8054]	10.1
TATACGCAGAAACACACACACATACACCCACATACA [CACACA_site1723]	10.6
TATATATATGGACACACACACATATATATATATTTT [CACACA_site5409]	10.3
TTTTTTTTTTTTACATGTACTTATTTTAAATATAAA [XGTACX_site805]	9.71
AAGGAAAAACCATTCGCACACACACCGAATATATAA [CACACA_site8403]	10.2
ACATACATACCCCCACGTACGTACCGAAACACCACC [XGTACX_site1982]	9.84
TCATAGTATGGACACACACACACACCCATATATATA [CACACA_site5033]	11.2
CGCGCACCCAGACACACACACACACCGATATATATA [CACACA_site8687]	10.9
CACAGACACGGACACACACACACAAAAAAAAAAAGA [CACACA_site4436]	11.3
TGGTAATACCCATACACACACACATACCCATATATA [CACACA_site5509]	10.3
